High-throughput results: PubChem BioAssay, ICCB-Longwood Screening Facility, Harvard Medical School
Sampled rows, rich in hits. Any-hit rate of the full collection: about 1.4%.
Mtb MbtI inh: MbtI salicylate synthase inhibitors, primary screen, biochemical, fluorescence intensity; inhibition, % (no concentration beside the values); AID 493033, 2011; 0.89% of 100,000 active; P9WFX0; purified MbtI enzyme, fluorescence intensity read-out; in the data active = inhibition mostly above about 56%, no sharp cut-off; inactive = mostly below about 77%
Polio RdRp inh: poliovirus RdRp elongation inhibitors, primary screen, biochemical, fluorescence polarization, total intensity | poliovirus polymerase elongation; hits give low values | 0.66% of 150,000 active | Genome polyprotein (Poliovirus type 1 (strain Mahoney)), P03300 | % elongation, % (compound at 16.7 µg/mL); in the data active = % elongation below about 90%
MenB inh: M. tuberculosis MenB inhibitors, primary screen, biochemical, absorbance; 1,4-dihydroxy-2-naphthoyl-CoA synthase (Mycobacterium tuberculosis (strain ATCC 25618 / …; MenB enzyme assay, absorbance read-out; inhibition, % (test concentration not listed); 0.43% of 100,000 active; in the data active = inhibition above about 21%, passing the limit was not always enough
AID504770: growth inhibition of E. coli YBA685, primary screen, V. cholerae RctB inhibitors; E. coli YBA685 rctB-dependent plasmid, OD600 growth, 3 h; hits give low values; z-score (test concentration not listed); 0.27% of 130,000 active; in the data active = z-score below about -2, passing the limit was not always enough
Large screens that a line does not name were inactive; ! = repeats disagree.

CCOC(=O)CSc1nc(-c2ccccc2)ns1	Mtb MbtI inh 52.0
S=C(c1c[nH]c2ccccc12)N1CCCCC1	Mtb MbtI inh 79
O=C1OCCC1OC(=O)C12CC3CC(CC(C3)C1)C2 (centres undefined)	none (no result: MenB inh)
Cc1ccc(CSc2nccc(C)n2)cc1	none
c1ccc(CN(CCN(Cc2ccccn2)Cc2ccccn2)Cc2ccccn2)nc1	MenB inh 29.8 (no result: AID504770)
C=CCc1c(C)[nH]c(=S)[nH]c1=S	none
O=C(CCS(=O)(=O)c1ccccc1)N(Cc1ccccn1)c1nc2ccccc2s1	Mtb MbtI inh 71
CCOC(=O)c1c(N)sc2ccccc12	none (no result: Mtb MbtI inh, Polio RdRp inh, MenB inh)
